# GLA inh pH 4.5 – alpha-galactosidase A (human) inhibition, pH 4.5; 230,000 tested, under 10 active; activity change, negative = inhibition, % at 105 µM; purified enzyme, 4-MU-alpha-Gal fluorescence, pH 4.5; AID 1467; P06280
# GLA spleen mod – inhibitors or activators of human alpha-galactosidase in spleen homogenate | hit rate 0.008% among 240,000 | Potency, µM (titrated, usually from 80 µM), usual class: inhibitors | P06280 | human spleen homogenate, 4MU-alpha-Gal fluorescence, 40 min
# Target sequence (P06280 32-429 limits assumed): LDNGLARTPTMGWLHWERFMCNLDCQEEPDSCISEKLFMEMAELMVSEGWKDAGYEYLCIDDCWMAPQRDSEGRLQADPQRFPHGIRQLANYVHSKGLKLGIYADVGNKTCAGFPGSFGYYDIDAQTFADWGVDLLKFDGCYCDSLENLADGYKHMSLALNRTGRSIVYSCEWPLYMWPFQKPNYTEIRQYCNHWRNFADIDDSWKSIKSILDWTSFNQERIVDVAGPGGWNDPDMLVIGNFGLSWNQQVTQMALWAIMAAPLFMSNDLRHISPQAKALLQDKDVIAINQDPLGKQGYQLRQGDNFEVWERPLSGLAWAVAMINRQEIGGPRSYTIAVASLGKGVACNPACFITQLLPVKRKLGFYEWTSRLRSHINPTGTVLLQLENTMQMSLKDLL
#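 Fluorogenic readout (Ex 365/Em 440 nm) of 4-methylumbelliferone released from 1 mM 4-MU-alpha-galactoside by spleen homogenate, 40 min at 37C, pH 5.0. Data normalized to no-enzyme and enzyme controls; Hill-equation AC50 from compound titrations.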
# N370S GC – inhibits or activates N370S mutant glucocerebrosidase. P04062. N370S GC spleen homogenate, 4MU-glucoside fluorescence. Potency, µM (top dose mostly 59.4 µM), usual class: inhibitors. hit rate 0.092% among 330,000. AID 2101
# GAA glycogen – inhibitors or activators of human alpha-glucosidase glycogen cleavage; recombinant GAA, glycogen substrate, Amplex Red glucose oxidase fluorescence; hit rate 0.38% among 300,000; Potency, µM (doses to about 76.4 µM), usual class: inhibitors;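 also: the screen sought inhibitors and activators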
#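 Natural-substrate format: glycogen cleavage by 4 nM human enzyme, glucose read by Amplex Red coupling (Ex 573, Em 610 nm). Normalized to enzyme and no-enzyme controls.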
# GAA inh – blocks human lysosomal alpha-glucosidase; P10253; Potency, µM (top dose mostly 76.9 µM), actives largely listed as inhibitors; hit rate 0.005% among 200,000; purified human GAA, 4-MU-alpha-glucoside fluorescence
#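 Human alpha-glucosidase, 4 nM, pre-mixed with test compounds before 400 uM 4-methylumbelliferyl substrate; 20 min room temperature at pH 5.0. Fluorescence read after pH 10 stop; AC50 values from Hill-equation fits.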
# GAA spleen mod – inhibits or activates alpha-glucosidase in human spleen homogenate; P10253; human spleen homogenate, 4-MU-alpha-glucoside fluorescence; Potency, µM (top dose mostly 79.9 µM), usual class: inhibitors; hit rate 0.006% among 240,000; AID 2112
#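 Compounds were titrated against alpha-glucosidase in spleen homogenate at pH 5.0, with 1 mM 4-methylumbelliferyl substrate for 40 min at 37 C. Reactions were quenched with pH 10 NaOH/glycine and fluorescence measured.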
# Numbers stand for hits; - = inactive; ? = inconclusive; . = no result shown. An excerpt weighted towards active compounds, which were near 0.41% of everything screened. Calls follow the shape of the dose curve; as a rule, active = well fitted curve in the direction sought with a large enough effect; inconclusive = small, poorly fitted or top-dose-only effect, or another doubt; inactive = no such curve, though single readings can be large; an effect the other way counts as inactive or inconclusive.
SMILES,GLA inh pH 4.5,GLA spleen mod,N370S GC,GAA glycogen,GAA inh,GAA spleen mod
CCN(CC)c1cc(Cl)c2nonc2c1N,-,-,-,?,.,-
Cc1ccc(-c2nc3ccccn3c2Nc2ccccc2)o1,-,-,-,7.9µM,-,-
C=CCn1c(-c2cc(-c3ccccc3)sc2N)n[nH]c1=S,-,-,-,22.4µM,-,-
O=C(/C=C/c1c(C(=O)O)[nH]c2cc(Cl)cc(Cl)c12)Nc1ccccc1,-,-,-,.,.,-
CCc1cc(-c2n[nH]c(C)c2-c2nc3ccccc3n2C)c(O)cc1O,-,-,-,?,?,-
COc1cccc(C2=Nn3c(nnc3-c3ccccc3C)SC2)c1,.,-,-,.,.,-
Cc1cccc(C(=O)Nc2cccc(C(=O)N3CCOCC3)c2)c1,-,-,.,-,-,-
COc1cccc(C2CC(=O)Nc3c2c(=O)[nH]c2nc4ccccc4n32)c1 (stereo unspecified),.,.,.,39.8µM,.,.
Cc1cc(C)c(N(Cc2ccccc2)S(=O)(=O)c2ccc(OCCNC(=O)c3cc4ccccc4o3)cc2)c(C(=O)NO)c1,.,-,-,.,.,-
Oc1ccc2ccccc2c1C1Nc2cccc3cccc(c23)N1,-,-,-,10µM,-,-
N.N.N.N.N.N.N.N.N.N.N.N.N.N.O.O.[Cl-].[Cl-].[Cl-].[Cl-].[Cl-].[Cl-].[Ru].[Ru].[Ru],-,-,-,.,.,-
C=C[C@@H]1[C@@H](C)[C@H](C)C(=O)C([C@H](O)C(C)C)[C@@H]1C (stereo partly specified),.,-,-,.,.,-
COc1cc(OC)c(OC)cc1CNc1cc(C)ccc1OC,-,-,-,11.2µM,-,-
C=CCn1c(SCC(=O)c2ccc(O)c(O)c2)nnc1-c1ccccc1OC,-,-,-,18µM,-,-
Oc1ccc(Nc2nc(-c3ccc(O)cc3)cs2)cc1,-,-,15.8µM,24.9µM,-,-
O=C(OCCNc1nc(-c2ccccc2)nc2ccccc12)c1cccnc1,-,-,7.08µM,-,?,-
O=C1OC2(c3cc(I)c(O)c(I)c3Oc3c2cc(I)c(O)c3I)c2c(Cl)c(Cl)c(Cl)c(Cl)c21,.,-,-,.,.,-
CCOC(=O)/C(=N\Nc1cccc(C(F)(F)F)c1)N1CCOCC1,-,-,-,?,-,-

# Screens as filed in PubChem.
